# High-throughput results (PubChem BioAssay)
# Sampled rows, rich in hits. Any-hit rate of the full collection: about 6.3%.
# PMK inhibit – S. pneumoniae PMK inhibition. purified PMK, PK/LDH-coupled NADH absorbance 340 nm. inhibition, % at 10 µM. 65,000 compounds, 0.49% hits;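 active = top-ranked compounds by inhibition in the single 10 µM screen, taking a fixed number of the strongest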;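 note: 0% = full reaction with DMSO carrier and 100% = background rate without enzyme reaction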
# Fluor 339 460 – intrinsic fluorescence of library compounds, ex339/em460 – biochemical, MLSMR library, data from DPM-DC assay, artefact control, profiling panel | 65,000 compounds, 5.5% hits | compound autofluorescence, ex339/em460 nm, NADH buffer; active compounds read high; 1 = no-compound wells, NADH background | fluorescence fold increase at 10 µM;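 active = at 10 µM, mean starting fluorescence two-fold or more over control wells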;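 note: signal is the first read of a kinetic run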
# NADH coupling – blocks coupling enzymes of NAD/NADH assays; coupled PK/LDH NADH assays, four targets; IC50, µM (top dose mostly 10 µM), without a hit: at the top dose inhibition; 65,000 compounds, 0.02% hits;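 active = single-dose screening hits from any of four coupled enzyme assays that gave an IC50 when retested across doses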;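 note: the DPM-DC format reads NADH fluorescence rather than 340 nm absorbance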
# A340 absorber – compound absorbs light at 340 nm | compound absorbance at 340 nm, fold over control | fold change at 10 µM | 65,000 tested, under 10 active;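 active = at 10 µM dose, initial 340 nm absorbance at least 2 fold that of control wells; inactive = change under 2 fold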;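 note: initial absorbance extrapolated from kinetic A340 decline of NADH oxidation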
# Spn DPM-DC inh – S. pneumoniae DPM-DC inhibition. AID 556. calls only at 10 µM. purified DPM-DC, PK/LDH coupled NADH fluorescence. 65,000 compounds, 0.49% hits;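 active = the 320 compounds with the highest percent inhibition in the single-dose primary screen, excluding strongly autofluorescent ones, cut at about 32% in these data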;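 note: kinetic rate of NADH fluorescence loss reporting ADP formed by the decarboxylase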
# MK inhibit – inhibitors of Streptococcus pneumoniae mevalonate kinase; 65,000 compounds, 0.48% hits; inhibition, % at 10 µM; purified MK, PK/LDH-coupled NADH absorbance 340 nm;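 active = ranked among the strongest by inhibition in the single 10 µM screen, a fixed top-ranked set picked for dose follow-up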
# The depositor's hits bear a star; i = inactive; · = no result given; + = active, no number.
SMILES,PMK inhibit,Fluor 339 460,NADH coupling,A340 absorber,Spn DPM-DC inh,MK inhibit
CCOC(=O)N1CCN(C(=O)CS(=O)(=O)c2cn(Cc3ccc(F)cc3)c3ccccc23)CC1,1,1.1,2%,1.1,i,5
Cc1noc(C)c1COC(=O)COc1ccc2c(C)cc(=O)oc2c1,0,1.6,4%,1.1,i,0
Cc1oc2c(CN3CCOCC3)c(O)ccc2c(=O)c1-c1ccccc1,9,3.9*,7%,1.1,·,4
COC(=O)c1cc2nc(-c3ccccc3)cc(C)n2n1,0,3.6*,7%,1,·,13
COc1ccc(C(=O)Nc2cccc3c2C(=O)NC3=O)cc1S(=O)(=O)N1CCOCC1,25*,1.5,14%,1.1,i,4
CCOc1cccc(OCCOCCN2CCCC2)c1,5,1,6%,1,i,45*
Cc1cc(C)n(-c2nnc(C)n2NS(C)(=O)=O)n1,8,1.1,4%,1,i,5
O=C(Nc1ccc(F)cc1)N(Cc1ccco1)Cc1cc2cc3c(cc2[nH]c1=O)OCO3,21,2.7*,16%,1,·,6
N#CC(c1nc2ccccc2nc1N1CCCC1)S(=O)(=O)c1ccccc1 (configuration not stated),5,2.3*,9%,1.1,·,12
Cc1c(C(=O)NCC2CCCO2)oc2ccc(S(=O)(=O)N3CCCC3)cc12 (configuration not stated),0,1.1,2%,1.1,i,6
COc1cccc(C(=O)Nc2cc(=O)n(C)c(=O)n2C)c1,8,0.66,13%,1.1,i,5
CN(C(=O)C1CCCO1)c1nnc(-c2ccncc2)s1 (configuration not stated),8,2.6*,3%,0.99,·,4
COc1ccccc1CNc1ccc(N2CCOCC2)c(C(=O)O)c1,3,2.2*,8%,1,i,6
COc1cc2nc(-c3cccs3)oc(=O)c2cc1OC,3,1.2,10%,1.3,i,11
CCOC(=O)N1CCC(NC(=O)c2ccc3c(c2)sc2nc(-c4ccc(OC)cc4)cn23)CC1,9,3.5*,7%,1,i,11
Cc1ccc(CNC(=O)c2ccc(CN3CCOCC3)cc2)cc1,7,1.1,5%,1,i,9
CC(=O)OC(/C(O)=C(\C#N)c1nc2ccccc2[nH]1)c1ccccc1 (configuration not stated),10,1.6,5%,1.1,i,4
COCCNC(=O)CSc1nc2cc(OC)c(OC)cc2c(=O)n1CCC1=CCCCC1,13,1.1,5%,1,i,1
O=C(CN1CCOCC1)Nc1c2c(nc3ccccc13)N(Cc1ccccc1)CC2,12,3.7*,10%,1.1,·,8
COC(=O)C1(C)Nc2ccccc2C(=O)N1c1ccccc1C (configuration not stated),0,2.1*,2%,1.1,·,4
CCC(=O)Oc1ccc(/C(CC)=C(\CC)c2ccc(OC(=O)CC)cc2)cc1,3,0.99,1%,1,i,2
CC(C)(NC(=O)N1CCCC1)c1cccc(C(C)(C)NC(=O)N2CCCC2)c1,16,1.1,3%,1,i,6
Brc1ccc(OCCOCCN2CCOCC2)cc1,9,1.1,4%,1,i,2
N#Cc1c(N)c(C#N)c(-c2ccc(O)cc2)c2c1CCCC2,2,2.9*,3%,1,i,8
CCOC(=O)c1sc(NC(=O)c2ccc(CC)s2)nc1C,3,3.3*,2%,1.1,·,0
SMILES,PMK inhibit,Fluor 339 460,NADH coupling,A340 absorber,Spn DPM-DC inh,MK inhibit
CCN1CCCC1CN(Cc1cc2cc(C)cc(C)c2[nH]c1=O)C(=O)Nc1ccccc1OC (configuration not stated),16,1.3,9%,1,i,11
CC(C)=CCC/C(C)=C/CN(CC(C)O)CC(C)O (configuration not stated),0,1.1,15%,1.1,i,40*
COC(=O)c1[nH]c2ccccc2c1NC(=O)Oc1ccccc1,5,2.3*,10%,1.1,i,7
COc1ccccc1-c1nc(C#N)c(N2CCN(Cc3ccccc3)CC2)o1,13,3.1*,18%,1,i,12
CNC(=O)c1cc2c(=O)n3cccc(C)c3nc2n1C,10,5*,8%,1.1,·,6
CCOC(=O)c1sc(NC(=O)c2ccc(Cl)s2)cc1C,1,2.1*,4%,1.1,·,6
O=C(N1CCOCC1)C(F)(F)C(=O)N1CCOCC1,2,1.1,1%,1,i,2
Cn1c2ccccc2c(=O)n2c(=O)c3ccccc3cc12,12,2.4*,10%,1.1,i,7
COc1ccc(CCNC(=O)CC2Nc3ccccc3NC2=O)cc1OC (configuration not stated),15,1.4,11%,1,i,4
CCN(CC)S(=O)(=O)c1ccc2oc(C(=O)Nc3ccc(OC)cc3OC)c(C)c2c1,9,1.2,12%,1,i,0
O=c1[nH]c2ccccc2n1Cc1ccc(F)cc1,13,1.1,7%,1,i,8
COc1ccc(OC)c(C2NC(=O)c3sc(=S)n(-c4ccccc4)c3N2)c1 (configuration not stated),2,1,9%,0.93,i,22
Cc1onc(-c2c(F)cccc2Cl)c1C(=O)Nc1cccc2nsnc12,6,3*,7%,1,i,6
COCCNC(=O)C(C)OC(=O)c1cc2occc2n1C (configuration not stated),11,1.1,4%,1,i,2
CC1CCN(C(=O)CSc2ccc3nnc(-c4ccc(F)cc4)n3n2)CC1,12,2.3*,5%,1,i,1
COc1cc(OC)cc(-n2nc(C(=O)NCCCN3CCOCC3)c3ccccc3c2=O)c1,0,1.2,0%,1,i,0
CCc1ccc(CN(C)CCc2ccccn2)cc1,0,1,7%,1,i,52*
CCn1c(SCC(=O)c2ccccc2)nc2c(c1=O)SC(C)C2 (configuration not stated),12,1.2,17%,1.1,i,40*
CCOc1ccccc1CN1C(=O)NC(C)(c2ccccc2)C1=O (configuration not stated),11,1.1,4%,1,i,0
Cc1ccc(C)c(S(=O)(=O)Nc2ccccc2C(=O)Nc2cc(C)on2)c1,0,2.2*,3%,1.1,·,6
Cc1cccc(OCCCCc2c(C)n[nH]c2C)c1C,0,1.1,4%,1,i,11
